Reference: PubChem BioAssay (NCI)
Where “and” joins values, the source holds several entries; their conditions need not be identical. Equal entries are not always repeated. The panel holds about 83,000 compounds, 20% with a hit somewhere; the sample as a whole holds those more often.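 Treatment: one concentration, 48 hours, 96-well format. Scoring: percent growth, with anything below 10 considered active.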 Calls of active or inactive are those of the source.

Assays:
Experiment in all cases: NCI-60 one-dose screen, 48 h (100 = growth as untreated, 0 = no growth, -100 = all killed)
[1] = tested on: HCT-15 colon
[2] = tested on: HT29 colon
[3] = tested on: SNB-75 CNS
[4] = tested on: SNB-19 CNS
[5] = tested on: U251 CNS
[6] = tested on: PC-3 prostate
[7] = tested on: SK-MEL-5 melanoma
[8] = tested on: UACC-62 melanoma
[9] = tested on: LOX IMVI melanoma
[10] = tested on: SK-MEL-28 melanoma; conditions: 10 µM
[11] = tested on: SK-MEL-2 melanoma
[12] = tested on: EKVX NSCLC
[13] = tested on: SN12C renal
[14] = tested on: UO-31 renal
[15] = tested on: TK-10 renal
[16] = tested on: ACHN renal
[17] = tested on: CAKI-1 renal
[18] = tested on: A498 renal
Experimental: Growth inhibition of the A498 human tumor cell line is measured as a screen for anti-cancer activity. Cells are grown in 96 well plates and exposed to the test compound for 48 hours. Compounds are tested at a single concentration, which is 10^-5 M for most compounds. The reported endpoint is percent growth (GI% or GIPRCNT), where numbers from 0 - 100% represent growth inhibition, and numbers from -100% - 0 represent cell death. For example, a value of 40 represents 60% growth inhibition. A value of 0 means no net growth occurred over the course of the experiment. A value of -40 indicates 40% of cells at the beginning of the experiment died by the end of the experiment. A value of -100 means all cells are dead at the end of the experiment.
NCI-60 Human Tumor Cell Lines Screen was performed using the standard one-dose NCI protocol, which is described in more detail at https://dtp.cancer.gov/discovery_development/nci-60/default.htm.
Compounds with GIPRCNT values below 10 were considered active. Activity score was based on GIPRCNT using the following formula: […]
Score is 0 for GIPRCNT values of 100 or above, 50 for GIPRCNT values of 0, and 100 for GIPRCNT values of -100.

[19] = tested on: CCRF-CEM leukemia
[20] = tested on: MOLT-4 leukemia

Measured: growth

COc1ccc2sc3cccc(NCCN(C)C)c3c(=O)c2c1
inactive: [4]; 10 µM 63.9% and 13.6% | [6]; 10 µM 34.2% and 21.1% | [11]; 10 µM 77.3% and 70.7% | [12]; 10 µM 26.2% | [15]; 10 µM 36.1% and 32.2% | [19]; 10 µM 21.3%
64.4% (inactive) and -96.3% (active): [8]; 10 µM
17.1% (inactive) and -91% (active): [9]; 10 µM
23.8% (inactive) and -29.8% (active): [17]; 10 µM
21.3% (inactive) and -28.3% (active): [16]; 10 µM
85.8% (inactive) and -80.8% (active): [10]
51.8% (inactive) and -6.29% (active): [3]; 10 µM
32.2% (inactive) and -29.5% (active): [1]; 10 µM
65.1% (inactive) and -98.2% (active): [7]; 10 µM
active: [2]; 10 µM 5.38% and -36.9% | [5]; 10 µM -18.1% | [20]; 10 µM 8.84% and -15.2%
45.1% (inactive) and 9.54% (active): [13]; 10 µM
17.4% (inactive) and -2.55% (active): [14]; 10 µM
77.8% (inactive) and 5.39% (active): [18]; 10 µM

CC/C(=C(\c1ccccc1)c1ccc(OCCN(C)C)cc1)c1ccccc1
inactive: [3]; 10 µM 39.9% | [4]; 10 µM 52.6% | [6]; 10 µM 34.4% | [10] 11.3% | [11]; 10 µM 68.5% | [12]; 10 µM 60% | [12]; 12.5 µM 36.5% | [13]; 10 µM 47.7% | [13]; 12.5 µM 37.1% | [14]; 10 µM 40.3% | [15]; 10 µM 51.9% | [15]; 12.5 µM 56.2% | [16]; 10 µM 60.6% | [16]; 12.5 µM 25.9% | [17]; 10 µM 29.1% | [18]; 10 µM 64.1% | [19]; 10 µM 34.6% | [20]; 10 µM 33.3%
active: [1]; 10 µM 7.63% | [1]; 12.5 µM -65% | [2]; 10 µM -11.2% | [2]; 12.5 µM -66.6% | [3]; 12.5 µM -4.48% | [4]; 12.5 µM 1.19% | [5]; 10 µM 4.8% | [5]; 12.5 µM -84.3% | [6]; 12.5 µM -30.7% | [7]; 10 µM -95.2% | [7]; 12.5 µM -94.3% | [8]; 12.5 µM -90.5% | [9]; 10 µM -43.9% | [9]; 12.5 µM -99% | [11]; 12.5 µM -50% | [14]; 12.5 µM -62.4% | [17]; 12.5 µM 9.74% | [18]; 12.5 µM -6.6% | [19]; 12.5 µM -14.1% | [20]; 12.5 µM -10.8%

CC[C@@]1(O)C(=O)OCc2c1cc1n(c2=O)Cc2cc3c(CN(C)C)c(O)ccc3nc2-1
9.24% (active) and 18.9% (inactive): [12]; 10 µM
inactive: [4]; 10 µM 16% and 10.7% | [10] 19.5% | [13]; 10 µM 13.6% and 14.3%
21.2% (inactive) and -10.4% (active): [1]; 10 µM
active: [2]; 10 µM -15.4% and -22.9% | [3]; 10 µM 2.72% and -62.8% | [5]; 10 µM -23% and 2.06% | [6]; 10 µM -1.74% | [7]; 10 µM -85.8% and -77.4% | [8]; 10 µM -73.1% and -71.5% | [9]; 10 µM -14.1% and -34.9% | [11]; 10 µM -36.9% and -18.1% | [14]; 10 µM -45.7% and -74.6% | [15]; 10 µM 2.54% and -4.42% | [16]; 10 µM -40% and -40.5% | [17]; 10 µM -35% and -16.2% | [18]; 10 µM -50.8% and -69.4% | [19]; 10 µM -28.7% | [20]; 10 µM -3.69% and -19.2%

CN(Cc1cnc2nc(N)nc(N)c2n1)c1ccc(C(=O)N[C@@H](CCC(=O)O)C(=O)O)cc1
inactive: [1]; 2.5 µM 28.5% | [1]; 10 µM 36% | [2]; 2.5 µM 29% | [2]; 10 µM 25.9% | [3]; 2.5 µM 73.8% | [3]; 10 µM 66% | [4]; 2.5 µM 33.9% | [4]; 10 µM 29.5% | [5]; 2.5 µM 34.1% | [5]; 10 µM 38.3% | [6]; 2.5 µM 33.8% | [6]; 10 µM 37% | [7]; 2.5 µM 20% | [8]; 2.5 µM 24.5% | [8]; 10 µM 16.8% | [9]; 2.5 µM 14.3% | [9]; 10 µM 16.3% | [11]; 2.5 µM 93.1% | [11]; 10 µM 83.2% | [12]; 2.5 µM 41.5% | [12]; 10 µM 47% | [13]; 2.5 µM 33.3% | [13]; 10 µM 26.9% | [14]; 2.5 µM 37.8% | [14]; 10 µM 32.3% | [15]; 2.5 µM 66.9% | [15]; 10 µM 67.7% | [16]; 2.5 µM 24.9% | [16]; 10 µM 29.4% | [17]; 2.5 µM 19.2% | [17]; 10 µM 15.5% | [19]; 2.5 µM 12.9% | [19]; 10 µM 18.8% | [20]; 2.5 µM 14.7% | [20]; 10 µM 10.9%
active: [7]; 10 µM 3.31% | [18]; 2.5 µM -11.8%
